According to PubChem BioAssay AID2405 (Southern Research Specialized Biocontainment Screening …, 2010):
Values without a mark were called inactive. The rule behind the calls is not given here.

Assay: RSV cytopathic effect inhibition in HEp-2 – cell-based, probe candidates (AID 2405)
Details: HEp-2 cells, active compounds read high; at 100 µM unless noted

Compound | maximum inhibition
OC1c2cc(Br)ccc2N=C2CCCCCN21 (centres undefined) | 1.05%
Cc1cccc2c(=O)n3c(nc12)CCC3 | 1.55% [at 0.2 µM]
O=[N+]([O-])c1ccc2c(c1)C(O)N1CCCC1=N2 (centres undefined) | 2.6% [at 12.5 µM]
O=c1c2c(F)cccc2nc2n1CCC2 | 2.17% [at 0.39 µM]
COc1cccc2c(=O)n(-c3ccccc3)c(SCC(=O)Nc3ccc4c(c3)CCC4)nc12 | 21.8%
OC1c2cc(I)ccc2N=C2CCCN21 (centres undefined) | 0.75% [at 50 µM]
CC1CCN(CCCNC(=O)c2cc3c(s2)-c2ccccc2OC3)CC1 | 3.42% [at 50 µM]
c1ccc2c(c1)CN1CCCC1=N2 | 1.32% [at 6.25 µM]
COc1ccc(Cn2nc(C)cc2OC(=O)c2c(F)cccc2F)cc1 | 1.12% [at 0.39 µM]
CN(C)CCCN1c2ccc([N+](=O)[O-])cc2CCc2cc([N+](=O)[O-])ccc21 | 10.2% [at 50 µM]
COc1ccc(-c2csc(N(C(=O)c3ccccc3Cl)C(C)C)n2)cc1 | 6.99% [at 25 µM]
O=C(CSc1nc2ccccc2c(=O)n1-c1ccccc1F)Nc1ccc2c(c1)CCC2 | 7.99% [at 12.5 µM]
O=C(CSc1nc2cccc(I)c2c(=O)n1-c1ccccc1)Nc1ccc2c(c1)CCC2 | 5.17%
Cc1ccc2nc(SCC(=O)Nc3ccc4c(c3)CCC4)n(-c3ccccc3)c(=O)c2c1 | 47.5% [at 12.5 µM]
